Screening data as filed in PubChem.
TCR activator = T cell receptor activation. primary human leukocytes, anti-CD3, IL-2 HTRF, 48 h. Potency, µM (top dose mostly 9.22 µM), hits mostly activators. 330,000 tested, under 10 active. AID 504894
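Human primary leukocytes + a-CD3 beads + cpd, 48 hr; IL-2 in supernatant by HTRF (ex 320nm / em 665nm). No co-stimulatory signal supplied.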
uPA generation = cell surface uPA generation inhibition; cell surface uPA generation assay, qHTS; Potency, µM (series often up to 38.3 µM), most hits filed as inhibitors; 330,000 compounds, 0.31% hits; active = well fitted inhibition curve with a large enough effect; inconclusive = small, poorly fitted or top-dose-only effect; inactive = no such curve, though single readings can be large or run the other way; tested in mouse RAW 264.7 cells; note: nearly all actives have a fitted effect of over 55% in size
Sfp PPTase inh = blocks B. subtilis Sfp PPTase activity | Biochemical Sfp PPTase activity, qHTS | 310,000 compounds, 3.5% hits | AID 1490 | Potency, µM, actives largely listed as inhibitors;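 note: the enzyme is Sfp with the accession as filed and its product quenches rhodamine fluorescence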
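Sfp 15 nM + cpd, 15 min RT; start w/ rhodamine-CoA 5 uM, BHQ-2-YbbR 12.5 uM (final); 50 mM Hepes pH 7.6, 10 mM MgCl2, 0.01% NP-40, 0.01% BSA; read 525/598 nm at 0 and 30 min.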
ClpP mod = qHTS Assay for Activators of ClpP. ATP-dependent Clp protease proteolytic subunit (Bacillus subtilis (strain 168)), P80244. purified B. subtilis ClpP, FRET peptide cleavage, 20 min. Potency, µM (top dose mostly 57.5 µM). 340,000 compounds, 1.9% hits. AID 651965, 2013; active = well fitted falling curve with a large enough effect; inconclusive = small, poorly fitted or top-dose-only effect; inactive = no such curve, though single readings can be large or run the other way; note: the source files actives as falling curves though it sought activators and does not explain the sign; nearly all actives have a fitted effect of over 65% in size
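ClpP 10 microg/mL final, pH 8 Tris/KCl buffer with BSA, glycerol, Tween-20; compound pinned in; FRET-FV substrate; RT 20 min; Ex320/Em430; ΔFRET vs ADEP 5.8 microM, DMSO, no enzyme.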
Large screens that a line does not name were inactive; ! = not active in a repeat. Rows were chosen to be rich in hits. Some 4.2% of all compounds tested hit in one or more screens of this group. Unless noted, calls come from the whole dose curve; as a rule, active = well fitted curve in the direction sought with a large enough effect; inconclusive = small, poorly fitted or top-dose-only effect, or another doubt; inactive = no such curve, though single readings can be large; an effect the other way counts as inactive or inconclusive.

CC(C)OCCCNC(=O)c1c(N)n(Cc2cccs2)c2nc3ccccc3nc12	Sfp PPTase inh inconclusive, ClpP mod 10µM
CCCCCn1c(NC(=O)c2ccco2)c(C(=O)OCC)c2nc3ccccc3nc21	Sfp PPTase inh inconclusive (no result: ClpP mod)
ClCCN(CCCl)/C(=C\c1ccccc1)c1ccnc2ccccc12	none (no result: TCR activator, uPA generation, Sfp PPTase inh)
CSc1ccc(CN2CCN(Cc3ccccc3Cl)CC2)cc1	Sfp PPTase inh 22.4µM
C#C[C@@]1(O)CC[C@@H]2[C@@H]3CCC4=CC(=O)CC[C@@]4(C)[C@H]3CC[C@]21C	none (no result: TCR activator, uPA generation, ClpP mod)
O=C1CN=C(c2ccccc2)c2cc(Cl)ccc2N1Cc1ccc(Cl)cc1	none (no result: TCR activator, uPA generation, Sfp PPTase inh)
COc1cc([N+](=O)[O-])cc([N+](=O)[O-])c1N	none (no result: TCR activator, uPA generation, Sfp PPTase inh)
CCN1CCN(Cc2ccc(NC(=O)c3cc(NC(=O)c4cc(C)on4)cc(OC)c3)cc2C(F)(F)F)CC1	uPA generation inconclusive
CC(C)(C)N1C(=O)NC(=O)/C(=C\c2ccc3c(c2)CCN3CCCCl)C1=O	Sfp PPTase inh inconclusive (no result: ClpP mod)
CCN1C(=O)N(CC)C(=O)C2(Cc3ccccc3N3CCN(c4ccccc4)CC32)C1=O (stereo unspecified)	Sfp PPTase inh 70.8µM
N#Cc1ccc2nc(-c3ccc(CN4CCC(n5c(=O)[nH]c6ccccc65)CC4)cc3)c(-c3ccccc3)nc2c1	none (no result: TCR activator, uPA generation, Sfp PPTase inh)
COc1ccc(OC)c(N2C(=O)NC(=O)/C(=C/c3ccc([N+](=O)[O-])s3)C2=O)c1	Sfp PPTase inh 10µM (no result: ClpP mod)
CC/C(=N\NC(=S)Nc1ccccc1)c1c(O)[nH]c(=O)[nH]c1=O	Sfp PPTase inh 22.4µM
COC(=O)[C@H]1C(=O)c2ccccc2O[C@@](C(=O)OC)(c2ccccc2)[C@@H]1c1ccccc1	none (no result: TCR activator, uPA generation, ClpP mod)
O=C(O)CC1OCC=C2CN3CCC45C6=CC(=O)C(=O)C([N+](=O)[O-])=C6NC4C1C2CC35 (stereo unspecified)	Sfp PPTase inh 14.1µM
COc1ccccc1NC(=O)c1oc2ccccc2c1NC(=O)COc1cccc(C)c1	none (no result: TCR activator, uPA generation, Sfp PPTase inh)
C/C(=N\N=C(N)N)c1ccccc1	none (no result: ClpP mod)
Cc1cc(C)nc(OC(=O)c2ccc(Cl)cc2Cl)n1	none (no result: TCR activator, uPA generation, ClpP mod)
CN(C)c1ccc(CCN2CCOCC2)cc1	none (no result: Sfp PPTase inh)
[Cl][In]([Cl])[Cl]	Sfp PPTase inh 44.7µM (no result: TCR activator, uPA generation)
Cc1c(C(=O)c2cccc3ccccc23)c2cccc3c2n1[C@@H](CN1CCOCC1)CO3	none (no result: TCR activator, uPA generation, ClpP mod)
Cc1ncc2n1-c1ccc(Cl)cc1C(c1ccccc1F)=NC2O (stereo unspecified)	none (no result: TCR activator, uPA generation, ClpP mod)
Cc1cccc(N2C(=O)NC(=O)/C(=C\c3cccn3-c3ccc(Cl)cc3)C2=O)c1	Sfp PPTase inh 50.1µM
c1ccc(N=Nc2ccccc2)cc1	none (no result: TCR activator, uPA generation, ClpP mod)
O=C1NC(=O)C(=Cc2cn(CCOc3ccc4c(c3)OCO4)c3ccccc23)C(=O)N1	none
CCCOC(=O)COc1cc(C)cc2oc(=O)c3c(c12)CCC3	ClpP mod 25.1µM
CC1OC(O[C@H]2C[C@@H](O)[C@]3(CO)[C@H]4[C@H](O)C[C@]5(C)[C@@H](C6=CC(=O)OC6)CC[C@]5(O)[C@@H]4CC[C@]3(O)C2)C(O)C(O)C1O (stereo partly specified)	none (no result: TCR activator, uPA generation, Sfp PPTase inh)
Cc1ccc(C=C2C(Cl)=C(Cl)C(Cl)=C2Cl)cc1	Sfp PPTase inh inconclusive (no result: ClpP mod)
O=C1NC(=S)N(C2CC2)C(=O)/C1=C/c1ccc2c(c1)CCN2CCCCl	Sfp PPTase inh 20µM
NC(N)=N/N=C/c1c(Cl)cccc1Cl	Sfp PPTase inh 100µM!
COc1ccc(N2C(=O)/C(=C/c3cc(C)n(-c4ccc(C)cn4)c3C)C(=O)NC2=S)c(OC)c1	Sfp PPTase inh 35.5µM
CC(C)CCNC(=O)CNC(=O)[C@@H](C)NC(=O)[C@@H](N)Cc1ccc(O)cc1	none (no result: TCR activator, uPA generation, ClpP mod)
CCCN1CCCC2Cc3[nH]ncc3CC21 (stereo unspecified)	none (no result: TCR activator, uPA generation, ClpP mod)
O=C1NC(=O)C(=Cc2c(Cl)cccc2Cl)C(=O)N1	none (no result: Sfp PPTase inh)
O=C1CC=C2C3CC4N(CCC45c4ccccc4N1C25)CC3=CCO (stereo unspecified)	none (no result: Sfp PPTase inh)
COc1ccc(OC)c(N2C(=O)NC(=O)C(CCc3ccncc3)(CCc3ccncc3)C2=O)c1	none
O=C(O)CCn1cc(C=C2C(=O)NC(=O)NC2=O)c(-c2cc3ccccc3oc2=O)n1	Sfp PPTase inh 39.8µM (no result: ClpP mod)
CN(C)c1ccc2c(c1)N=C(c1ccco1)OP2(=S)N1CCOCC1 (stereo unspecified)	Sfp PPTase inh 14.1µM
CCN1CCN(Cc2ccc(NC(=O)c3ccc(C)c(NC(=O)C(=O)c4c[nH]c5ccccc45)c3)cc2C(F)(F)F)CC1	uPA generation inconclusive, Sfp PPTase inh 50.1µM
Cc1cc(C)cc(N2C(=O)NC(=O)/C(=C/c3cccn3-c3ccc(Cl)cc3)C2=O)c1	Sfp PPTase inh 50.1µM (no result: ClpP mod)
Cc1cc(OC(=O)c2ccco2)c2c3c(c(=O)oc2c1)CCCC3	ClpP mod 22.4µM
